This is a sample that favours compounds with a hit; in the whole collection about 10% have one here.
3T3 cytotox = cytotoxic compounds in NIH 3T3 cells. NIH 3T3 viability, CellTiter-Glo ATP luminescence, 48-72 h. Potency, µM (titrated, usually from 96.7 µM), for the others: at the highest dose activity change, negative = cytotoxicity, usual class: inhibitors. 94,000 compounds, 4.3% hits. AID 1345082; also: nearly all actives have a fitted effect of over 55% in size
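ATP-dependent luminescence (CellTiter-Glo) served as the viability signal for NIH 3T3 cells treated with compound for 48 or 72 hr at 37 °C.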
hNpr1 antagonist = blocks ANP-stimulated signaling of human Npr1 receptor | HEK293 hNpr1 GloSensor cGMP, ANP-stimulated luminescence | AID 1347048 | 76,000 compounds, 1.6% hits | Potency, µM (top dose mostly 46.3 µM), for the others: top-dose activity change, negative = inhibition, usual class: inhibitors | P16066; calls by dose curve; also: nearly all actives have a fitted effect of over 60% in size
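HEK293 cells stably expressing human Npr1 and cGMP GloSensor pGS-40F, loaded 2 h with 2% GloSensor reagent, given compound 30 min at room temperature. Luminescence read before and 20 min after 0.1 nM hNppA.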
HEK cytotox = kills HEK 293 cells; HEK 293 viability, ATP luminescence (CellTiter-Glo), 48-72 h; Potency, µM (series often up to 115 µM), for the others: top-dose activity change, negative = cytotoxicity, actives largely listed as inhibitors; 94,000 compounds, 6.6% hits; AID 1345083; also: nearly all actives have a fitted effect of over 60% in size
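CellTiter-Glo luminescence (cellular ATP) was read after 48 or 72 hr of compound exposure at 37 degree Celsius. Cells were HEK 293 plated at 250 cells/well.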
GPT2 inh = blocks human glutamate pyruvate transaminase 2. Recombinant GPT2, coupled pyruvate oxidase/HRP Amplex Red fluorescence. Potency, µM (titrated, usually from 57.7 µM), for the others: top-dose activity change, negative = inhibition, most hits filed as inhibitors. 100,000 compounds, 0.25% hits; also: nearly all actives have a fitted effect of over 60% in size
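Fluorescence of coupled pyruvate oxidase/HRP/Amplex Red system (50uM Amplex, 30 min, dark) reports pyruvate formed by GPT2. Enzyme reaction: 10ng/uL GPT2, 2mM L-alanine, 250uM a-KG, 30 min room temperature, pH 7.5; 50uM AOA control.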
FLuc inh = inhibitors of firefly (Photinus pyralis) luciferase; P08659; purified P. pyralis luciferase, luminescence, biochemical; Potency, µM (top dose mostly 115 µM), actives largely listed as inhibitors; 76,000 compounds, 2.5% hits; AID 1347043; also: nearly all actives have a fitted effect of over 65% in size
Target sequence (P08659 whole entry, looked up): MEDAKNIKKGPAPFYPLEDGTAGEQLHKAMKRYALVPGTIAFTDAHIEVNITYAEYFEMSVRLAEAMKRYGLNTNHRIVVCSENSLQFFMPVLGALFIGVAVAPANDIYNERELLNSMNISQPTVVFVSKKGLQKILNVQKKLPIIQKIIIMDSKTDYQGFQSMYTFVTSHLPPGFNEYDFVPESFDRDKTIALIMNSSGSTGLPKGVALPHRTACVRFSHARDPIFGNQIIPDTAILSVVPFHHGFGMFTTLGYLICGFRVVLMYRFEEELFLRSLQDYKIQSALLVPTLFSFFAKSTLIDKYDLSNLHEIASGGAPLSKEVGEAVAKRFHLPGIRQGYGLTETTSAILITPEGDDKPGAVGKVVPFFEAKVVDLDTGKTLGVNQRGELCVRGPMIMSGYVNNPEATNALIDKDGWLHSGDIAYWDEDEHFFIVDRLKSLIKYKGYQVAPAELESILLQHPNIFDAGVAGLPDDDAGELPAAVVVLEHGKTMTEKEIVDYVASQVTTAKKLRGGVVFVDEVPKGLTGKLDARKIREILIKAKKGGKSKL
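Purified 10nM P. pyralis luciferase with 10uM D-luciferin and 10uM ATP in 50mM Tris acetate pH 7.5, 10mM Mg acetate, 0.01% Tween-20, 0.05% BSA. qHTS titration; luminescence read by CCD imager.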
Numbers without * were called inactive; i = inactive; ? = inconclusive; / = not tested or not shown; [ ] = another dose, or the depositor's remark. Unless noted, calls follow the shape of the dose curve; as a rule, active = well fitted curve in the direction sought with a large enough effect; inconclusive = small, poorly fitted or top-dose-only effect, or another doubt; inactive = no such curve, though single readings can be large; an effect the other way counts as inactive or inconclusive. % is scaled to controls: 0 for no effect and ±100 for the full control effect; potency is read from the fitted curve at half-maximal effect.

SMILES | 3T3 cytotox | hNpr1 antagonist | HEK cytotox | GPT2 inh | FLuc inh
CCOC(=O)C1CCN(C(=O)c2cn3cc(-c4ccccc4)sc3n2)CC1 | -27.4% | / | -21.2% | -2.1% | /
CNC(=O)c1cccc(-c2cnc3[nH]cc(CC(=O)Nc4ccccc4C)c3c2)c1 | ? | -0.3%[70.6 µM] | ? | 0.8%[88.5 µM] | ?
CC(C)CN1C(=O)c2cccn2CC1CNC(=O)c1ccc2ccccc2n1 (centres undefined) | ? | -6.1% | ? | i | ?
Cc1cccc(OCC(=O)c2ccc3c(c2)N(CC(=O)N(C)Cc2ccccc2)C(=O)CO3)c1 | ? | -0.6% | 22.4µM* | i | i
O=C1NC(=NC2CCCCC2)C2(CCCN(Cc3ccc(F)cc3)C2)N1c1cc(F)cc(F)c1 (centres undefined) | ? | / | ? | i | /
COc1ccccc1CCC(=O)N1CCC(Cc2nc(-c3ccccc3)no2)CC1 | ? | ? | ? | ? | i
Cc1ccc(NC(=O)Cn2c(-c3ccccc3)nc(C)c(CCO)c2=O)cc1Cl | 28.2µM* | -15.2% | ? | 4.1% | i
COc1ccc(C(=O)Nc2ncc(-c3ccc(OC)nc3)c3c2OCC3)cc1 | ? | -11.1%[70.6 µM] | -21.0%[172 µM] | -28.7%[88.5 µM] | ?
CCCCNc1nc2c(s1)C[C@]1(C)CC[C@@H]3[C@H](OC(=O)[C@H]3C)[C@H]1[C@@H]2C | ? | 17.8µM* | ? | ? | ?
COc1cc(CN2C[C@@H](F)[C@@H](OCc3nc4ccc(F)cc4[nH]3)C2)cc(OC)c1OC | -11.6%[138 µM] | 1.1%[70.6 µM] | -16.5%[172 µM] | i | i
O=C1CC2(CCN([S+](=O)([O-])c3cccc(C(F)(F)F)c3)CC2)Oc2cc(Cl)ccc21 | ? | -0.2% | 31.6µM* | ? | i
COc1ccc(-c2cc(N3CCC(NC(=O)c4cccc(C)c4)C3)n[nH]2)cc1 (centres undefined) | -17.0% | 0.7% | ? | ? | i
CC(C)c1cccc(NC(=O)CN2C(=O)NC(c3ccccc3Cl)C3=C2COC3=O)c1 (centres undefined) | ? | -22.7% | 39.8µM* | i | ?
COc1ccccc1C(=O)Nc1ccc2ncnc(N3CCCCC3)c2c1 | ? | ? | 39.8µM* | -0.7% | i
O=C(NC1CC1)c1ccccc1OCC1CCCN(Cc2cccc3[nH]ccc23)C1 (centres undefined) | -23.6% | -9.9% | 35.5µM* | -0.2% | i
Cc1nn(Cc2ccccc2)c(C)c1[C@@H]1C=C[C@@H](NC(=O)c2ccc(F)c(Cl)c2)C1 | ? | ? | 28.2µM* | -2.1%[88.5 µM] | i
O=C(C1CC1)N1CCC(C(=O)N2CCC(N3Cc4cccn4C3=O)CC2)CC1 | -17.2% | / | -5.8% | -11.1% | /
O=c1n(-c2ccc([N+](=O)[O-])cc2)nc2n1CCN(Cc1ccc(OC(F)(F)F)cc1)C2 | ? | 17.8µM* | 35.5µM* | i | i
COc1ccccc1-c1ccc(C(=O)N2CCC(NC(=O)Nc3ccccc3)CC2)cc1 | ? | / | 39.8µM* | -10.7% | /
COc1cccc(NC(=O)c2cnc3c(c2)N(C(=O)Cc2ccccc2OC)CCC3)c1 | -22.5%[138 µM] | -1.9%[70.6 µM] | 100µM* | -19.5%[88.5 µM] | ?
Cc1ccc(NC(=O)N2CCCCC2c2noc(COc3ccc(F)cc3)n2)cc1F (centres undefined) | ? | -26.5% | 44.7µM* | i | i
COCC(=O)N[C@H]1CO[C@H]2[C@@H]1OC[C@@H]2Nc1nccc(-c2cccc(F)c2)n1 | ? | 2.6%[70.6 µM] | 100µM* | 0.1%[88.5 µM] | i
O=C(O)CCC(=O)N1Cc2ccccc2CC2(CCCN(Cc3ccccn3)C2)C1 (centres undefined) | -1.6% | / | -1.0% | i | /
O=C(c1ccccc1Cl)N1CCc2nc(C3CC3)nc(-c3ccc(Cl)cc3)c2C1 | ? | / | ? | i | /

Screening data deposited in PubChem BioAssay by National Center for Advancing Translational Sciences (NCATS).
